{"source": "PubChem BioAssay"}
{"target": "Fibroblast growth factor 10 (Homo sapiens) (UniProt O15520)", "sequence (O15520 whole entry, looked up)": "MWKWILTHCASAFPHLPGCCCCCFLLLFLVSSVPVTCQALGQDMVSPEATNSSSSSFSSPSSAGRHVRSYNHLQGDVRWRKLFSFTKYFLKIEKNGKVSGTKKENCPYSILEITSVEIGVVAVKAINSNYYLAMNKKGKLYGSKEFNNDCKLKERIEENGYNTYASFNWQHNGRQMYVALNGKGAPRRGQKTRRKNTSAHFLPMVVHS", "assay": "compounds binding fibroblast growth factor 10 – biochemical, small-molecule microarray, 635 nm fluorescence, primary screen (AID 1102)", "settings": "FGF10 binding, fluorescence 635 nm, higher = more signal"}
{"smiles": "CCOC(=O)[C@H]1C/C=C/C[C@H](C(=O)OCC)C(=O)O[C@H]2[C@@H](OC)O[C@H](CO)[C@@H](OC(=O)c3ccc(Br)cc3)[C@@H]2OC1=O", "composite z-score": 0.88}
{"smiles": "O=C1OCC=C[C@H]2OC34C=CCN(Cn5nnc6ccccc65)C(=O)[C@H]3N(CCCCCO)C(=O)[C@@H]4[C@@H]12", "note": "(some centres not stated)", "composite z-score": -0.658}
{"smiles": "COCC(=C=CC[C@H](O)c1cccc(OCCO)c1)CCO", "composite z-score": 0.569}
{"smiles": "O=C1NC(=O)C2C1C=CC(C(O)c1ccc(I)cc1)N2Nc1ccc(Cl)cc1Cl", "note": "(configuration not stated)", "composite z-score": 0.41}
{"smiles": "COC(=O)[C@@]1(Cc2ccccc2)[C@H]2c3cc(C(=O)N(C)C)n(CCc4c[nH]c5ccc(O)cc45)c3C[C@H]2CN1C(=O)c1ccccc1", "composite z-score": 0.288}
{"tested_on": "glycogen synthase kinase-3 (GSK3A per assay name; protocol says GSK3B)", "assay": "compounds binding glycogen synthase kinase-3 – biochemical, small-molecule microarray, 635 nm fluorescence, GSK3A, primary screen (AID 1103); also: the record names both GSK3A and GSK3B", "settings": "fluorescence 635 nm, higher = more signal"}
{"smiles": "CCOC(=O)C[C@H]1[C@H](OC(=O)c2ccc(-c3ccccc3)cc2)[C@@H](NC(=O)c2ccccc2)c2cc(OCCCO)ccc2N1C(=O)c1ccc2ccccc2n1", "composite z-score": 0.538}
{"smiles": "O=c1cccc(-c2ccccc2Cl)o1", "composite z-score": 0.0083}
{"smiles": "C=CCC(OC(C)=O)[C@@H]1[C@@H](N(Cc2cc3ccccc3o2)C(=O)Cc2ccc(OC)cc2)c2cc(OCCCO)ccc2N1C(=O)c1ccc2ccccc2c1", "note": "(some centres not stated)", "composite z-score": -0.683}
{"smiles": "CS(=O)(=O)CCOC(=O)C1=CC(CCCO)=CC(c2ccc(CN3CCCC3)cc2)N(Cc2cccc(OC(F)(F)F)c2)C=C1C(=O)OCCS(C)(=O)=O", "note": "(configuration not stated)", "composite z-score": 0.997}
{"smiles": "O=C1[C@@]23C=C(Br)[C@H](C[C@@H]2COC3)[C@]12CO2", "composite z-score": -0.88}
{"smiles": "O=C(CS)NCCCCCNC(=O)[C@H]1C[C@H]2C(=O)NCC(=O)N2[C@H]1c1ccc(O)cc1", "composite z-score": -1.32}
{"smiles": "CC(c1ccccc1)C(O)C1C=CC2C(=O)N(c3ccccc3)C(=O)C2N1Nc1ccccc1", "note": "(configuration not stated)", "composite z-score": 0.297}
